Assay outcomes (PubChem BioAssay)
KB-3-1 cytotox – qHTS assay for MDR1-selective chemotherapeutics: Primary screen using the parental adenocarcinoma cell KB-3-1; KB-3-1 viability, CellTiter-Glo ATP luminescence, 72 h; 400,000 tested, 1.4% active; Potency, µM (highest dose often 46.1 µM), usual class: cytotoxic; also: % is scaled to controls: 0 for no effect and ±100 for the full control effect; nearly all actives have a fitted effect of over 60% in size
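Parental KB-3-1 viability, qHTS format: 72 h compound exposure, 37 °C; CellTiter-Glo; media-only wells and DMSO plates as controls; concentration-effect fits on corrected data.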
MCF10A rereplic – A quantitative high throughput screen for small molecules that induce DNA re-replication in MCF 10a normal breast cells. MCF 10A DNA re-replication, Hoechst nuclear intensity, 48 h. Potency, µM (top dose mostly 46.1 µM), for inactives: top-dose activity, positive = re-replication, most hits filed as activators. 350,000 tested, 2.9% active; also: % of control where 0% means no effect; nearly all actives have a fitted effect of over 50% in size
SW480 rereplic – A quantitative high throughput screen for small molecules that induce DNA re-replication in SW480 colon adenocarcinoma cells | 340,000 tested, 1.8% active | Potency, µM (highest dose often 46.1 µM), for the others: at the highest dose re-replication activation, actives largely listed as activators | AID 624297, 2012 | SW480 DNA re-replication, Hoechst DNA content imaging, 48 h; also: % of control where 0% means no effect; nearly all actives have a fitted effect of over 55% in size
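Compounds, transferred as 23 nL by pin tool, were incubated with cells for 48 hr; DNA content per nucleus was then quantified by Hoechst staining and fluorescence plate imaging.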
ELG1 DNA repair – qHTS screen for small molecules that inhibit ELG1-dependent DNA repair in human embryonic kidney (HEK293T) cells expressing luciferase-tagged ELG1. HEK293T ELG1-luciferase reporter, luminescence, 16 h; DNA damage induced by 5-fluorouridine. Potency, µM (doses to about 46.1 µM), for inactives: at the top dose activity change, negative = inhibition, usual class: inhibitors. 330,000 tested, 2.3% active. AID 504467, 2011; also: % is scaled to controls: 0 for no effect and ±100 for the full control effect; nearly all actives have a fitted effect of over 55% in size
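HEK293T cells expressing luciferase-tagged ELG1 (2,000/well) received 5-Fluorouridine plus compound or DMSO for 16 hr at 37 °C. Luciferase was read by ONE-Glo luminescence after 30 min at room temperature.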
KB-V1 MDR tox – qHTS assay for MDR1-selective chemotherapeutics: Primary screen using the drug-selected MDR subline cells KB-V1; Potency, µM (titrated, usually from 46.1 µM), usual class: cytotoxic; AID 1347076, 2019; 400,000 tested, 3.4% active; KB-V1 MDR cells viability, CellTiter-Glo, 72 h; also: % is scaled to controls: 0 for no effect and ±100 for the full control effect; nearly all actives have a fitted effect of over 60% in size
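In this primary screen, KB-V1 cells overexpressing P-gp are incubated with library compounds (lowest to highest concentration) for 72 h at 37 degrees C before a luminescent ATP viability read.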
* hit, by the source's call; i = inactive; ? = inconclusive; nt = no result given; [ ] = another dose, or the depositor's remark. Most compounds without a hit are left out; they make up all but 8.1% or so of the library. Calls follow the shape of the dose curve; as a rule, active = well fitted curve in the direction sought with a large enough effect; inconclusive = small, poorly fitted or top-dose-only effect, or another doubt; inactive = no such curve, though single readings can be large; an effect the other way counts as inactive or inconclusive. Potency is read from the fitted curve at half-maximal effect.

SMILES	KB-3-1 cytotox	MCF10A rereplic	SW480 rereplic	ELG1 DNA repair	KB-V1 MDR tox
Cc1ccccc1/C=C1\CCCc2ccccc2C1=O	i	?	18%	?	i
O=C(C[C@H]1C/C=C\CC[C@@H](Cc2ccc(F)cc2)C(=O)O[C@@H](c2ccccc2)CNC1=O)N[C@H](CO)Cc1ccccc1	i	?	-12%	7%	i
O=C(Nc1ccc(F)cc1)[C@@H](c1ccccc1)N1Cc2ccccc2C1=O	i	nt	nt	nt	i
NC(=O)c1ccsc1NC(=O)COC(=O)c1ccc(Cl)cc1	?	7%	-19%	-28%	i
CN(C)C(=S)NC(=S)Nc1ccc2ccccc2c1	?	?	18%	nt	18µM*
CCNC(=S)N1CCc2cc(OC)c(OC)cc2C1COc1ccc(F)cc1 (stereo not drawn)	i	-3%	-1%	?	i
CN(C)c1ccc(-c2ccnc3c2CC(C)(C(=O)Nc2ccc(Cl)c(C(F)(F)F)c2)O3)cc1 (stereo not drawn)	16µM*	nt	nt	nt	?
CCOC(=O)c1c(C)[nH]c(C(=O)N/N=C/c2cc([N+](=O)[O-])ccc2O)c1C	12µM*	-1%	7%	-13%	?
Nc1cc(=O)[nH]c(=O)n1CCc1ccccc1	i	0%	-15%	6%	?
CCOC(=O)C1CCCN(C(=O)c2ccc3c(c2)N(C)C(=O)/C(=C/c2ccccc2Cl)S3)C1 (stereo not drawn)	?	?	?	15µM*	?
CCc1ccc(N2CC(C(=O)N/N=C/c3cccc([N+](=O)[O-])c3)CC2=O)cc1 (stereo not drawn)	i	-6%	-5%	1%	i
COc1ccc(CCn2c(-c3ccco3)nc3ccccc3c2=O)cc1OC	i	?	9%	10µM*	?
COc1ccc(C2CC(=O)C3=C(C2)NC(C)=C(C(=O)Nc2ccccc2C)C3c2coc3ccc(C)cc3c2=O)cc1OC (stereo not drawn)	i	7%	11%	5.8µM*	i
O=C(NCc1cccs1)C1CCN(c2nc3ccccc3o2)CC1	i	-1%	-3%	-3%	i
COc1ccc(NC(=O)C2(C)Cc3c(-c4cccc(C(N)=O)c4)ccnc3O2)cn1 (stereo not drawn)	9.2µM*	nt	nt	nt	i
O=C(NCC1CCCO1)c1ccc(Cl)c(S(=O)(=O)N2CCOCC2)c1 (stereo not drawn)	i	-3%	-3%	6%	i
Clc1ccc2nc(-c3ccc(Cl)nc3)[nH]c2c1	i	?	13µM*	?	?
CC(=O)c1cc(F)c(N2CCOCC2)cc1C	i	-2%	-5%	22%	?
CCOC(=O)c1c(C)[nH]c(C(=O)OCc2ccccc2)c1C	i	-1%	-8%	?	i
COc1ccc(NC(=S)Nc2nc(CC(=O)Nc3ccccc3OC)cs2)cc1	?	21µM*	?	?	8.2µM*
CCC1(c2ccc(Cl)cc2)NC(=O)N(CC(=O)NC2(C#N)CCCCC2)C1=O (stereo not drawn)	i	2%	?	-3%	i
Nc1ccc2ccc(O)cc2c1	i	7.3µM*	18µM*	nt	i
COc1ccccc1NC(=O)CSc1nnc(-c2ccoc2C)o1	12µM*	-6%	-13%	?	?
Cc1cnccc1CNC(=O)CC1C(=O)NCCN1CC(C)(C)C (stereo not drawn)	i	-1%	18%	14%	i
CC1CCCC(NCC(O)COC(c2ccc(F)cc2)c2ccc(F)cc2)C1C (stereo not drawn)	?	?	0%	-24%	18µM*
SMILES	KB-3-1 cytotox	MCF10A rereplic	SW480 rereplic	ELG1 DNA repair	KB-V1 MDR tox
CCOC(=O)c1cnc(-n2cc(C)cn2)nc1Nc1ccccc1OCC	?	10%	-4%	?	1.2µM*
Cc1ccc(NC(NC(=O)Cc2ccccc2)C(Cl)(Cl)Cl)cc1 (stereo not drawn)	?	3%	2%	-6%	15µM*
CC(=O)N1N=C(c2ccc(Br)cc2)CC1c1ccc(Br)cc1 (stereo not drawn)	i	nt	nt	nt	i
O=C(Nc1ccccc1)c1nc[nH]c1C(=O)Nc1ccccc1F	i	nt	nt	nt	?
Cn1ccsc1=NC(=O)c1ccc(Cl)c([N+](=O)[O-])c1	i	2%	-3%	?	i
Cc1oc(-c2ccc(Cl)cc2)nc1CSCC(=O)NCCCN1CCOCC1	i	?	3%	?	16µM*
Cn1cc(C(=O)NCC2COc3ccccc3O2)c(=O)c2cc(S(=O)(=O)N3CCCCC3)ccc21 (stereo not drawn)	i	-5%	-2%	18µM*	i
Cc1cccc(NC(=S)N(CCCN2CCOCC2)Cc2cn(C)c3ccccc23)c1	?	?	?	?	i
COc1ccc(S(=O)(=O)/C(C#N)=C/Nc2ccccc2F)cc1	i	-3%	-57%	2%	i
CCN=C1SC(C(=O)NCCc2ccccc2)CC(=O)N1CC (stereo not drawn)	i	-3%	-8%	0%	i
O=S(=O)(c1cc(Cl)ccc1Cl)N1CCC2(CC1)OCCO2	i	-2%	-7%	?	i
Cc1nc(N2CCC(C)CC2)c2c(C)c(C(=O)Nc3ccc4c(c3)OCCO4)sc2n1	i	5%	-5%	10µM*	i
COc1cccc(NC2=C(Cl)C(=O)OC2OC(=O)c2ccco2)c1 (stereo not drawn)	i	14µM*	?	16%	i
CCOC(=O)c1c(CN2CCCCC2)n(C)c2cc(Br)c(O)cc12	i	23%	10%	?	10µM*
CCOc1cc(/C=N/NC(=O)c2ccc(CN3CCOCC3)cc2)ccc1OCc1ccccc1	?	8%	-2%	18µM*	2.3µM*
COc1ccc(-[n+]2c(C)cc(/C=C3\Sc4ccccc4N3C)cc2C)cc1	?	?	18µM*	18µM*	?
COC(=O)c1ccccc1NC(=O)N1CCN(C(=O)c2ccco2)CC1	?	3%	-8%	-2%	7.3µM*
O=c1c2ccccc2nc(-c2ccccc2)n1CCCn1ccnc1	i	1%	1%[9.22 µM]	?	i
CSc1nsc(SCC(=O)Nc2nc3ccccc3s2)n1	?	?	5%	?	i
CC(C)(C)c1ccc(C(=O)Nc2cccc([N+](=O)[O-])c2)cc1	?	?	-79%	?	12µM*
O=C(CSc1nnc(NC(=O)Cc2ccc(F)cc2)s1)NCc1ccco1	i	2%	-2%	?	i
CCc1nc2ccc(C(=O)NCCCN3CCCC3=O)cn2c1N(CC)CCN(C)C	?	nt	nt	nt	i
CC(C)[C@H](NC(=O)c1ccccc1)C(=O)OCC(=O)N1CCc2ccccc2C1	i	3%	-11%	1%	9.2µM*
CC(=O)Nc1ccc(C=NNc2ccc(S(=O)(=O)Nc3ccccc3C(=O)O)cc2[N+](=O)[O-])cc1	i	-39%	-3%	15%	i
OCC1(Cc2cccc(C(F)(F)F)c2)CCN(Cc2cc3ccccc3o2)CC1	?	23µM*	?	-17%	?
